Experimental data as given in PubChem BioAssay AID485297 (National Center for Advancing Translational Sciences (NCATS), 2010).
Among all 320,000 compounds or so, about 9,100 (2.8%) were called active. Where a call stands in place of a potency, no number is given. Roughly 3% stayed inconclusive and do not appear here. For the sample, actives were picked, then their nearest neighbours and some compounds at random. Unmarked numbers belong to inactive results. Calls follow the shape of the dose curve; as a rule, active = well fitted activation curve with a large enough effect; inconclusive = small, poorly fitted or top-dose-only effect; inactive = no such curve, though single readings can be large or run the other way.
Potency is read from the fitted curve at half-maximal effect.

Test: qHTS Assay for Rab9 Promoter Activators; also: nearly all actives have a fitted effect of over 60% in size
Details: Huh7 Rab9 promoter-luciferase reporter, luminescence, 24 h; series mostly up to 9.22 µM
Outline: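 Steps: seed 1500 Huh7 Rab9-luc cells per well, rest 2 h at 37 °C; add compound in DMSO; incubate 24 h; add luciferase reagent, 10 min ambient; read luminescence.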
In the case of `Cc1ccc(/C=N/NC(=O)c2sccc2OCc2ccc(F)cc2)cc1`, the Potency is reported as “inactive”. In the case of `C(=N\Nc1ccc2ccccc2n1)/c1ccc2c(c1)OCO2`, the Potency is reported as 100 nM (active). In the case of `Cn1c(COc2ccc(Cl)cc2)nc2ccccc2c1=O`, the Potency is reported as “inactive”. With `O=C(NCCCN1CCOCC1)c1cc2c(s1)CCC2` the Potency was “inactive”. For `CCOC(=O)c1nc(-c2ccc3c(c2)OCO3)[nH]c1C`, the Potency was “inactive”. For `Cc1ccccc1N/N=C/c1ccc(N2CCOCC2)cc1`, the Potency was 2000 nM (active). For `Cc1ccccc1CSCC(=O)NC(=O)NC(C)(C)C`, the Potency was “inactive”. With `COc1ccc2oc(=O)c(C(=O)N3CCCC3)cc2c1` the Potency was “inactive”. In the case of `COc1ccc(C(=O)NNC(=O)c2cnccn2)cc1[N+](=O)[O-]`, the Potency is reported as “inactive”. `O=C(Nc1ccncc1)c1ccc([N+](=O)[O-])cc1Cl` showed an activation, negative = inhibition of 1.06% [at 1.84 µM]. With `CN(C)/C=C(/C(=O)c1ccc(Cl)c(Cl)c1)c1nnnn1-c1ccccc1` the Potency was “inactive”. For `Cn1c(N)c(C(=O)COC(=O)/C=C/c2cccc(C(F)(F)F)c2)c(=O)n(C)c1=O`, the Potency was “inactive”. With `COc1ccc(NC(=O)CN(C)C(=O)c2cc(C3CC3)nn2-c2ccccc2)cc1` the Potency was “inactive”. With `Cc1ccc2cc3cc(C(=O)N4CCCCCC4)oc3nc2c1` the Potency was 631 nM (active). With `CN(C)C(=O)c1ccc(NC(=O)COC(=O)c2cc3c(s2)CCCCC3)cc1` the Potency was “inactive”. In the case of `Cc1cc(C)nc(NC(=O)/C=C/c2ccc(Cl)cc2)n1`, the Potency is reported as “inactive”. In the case of `COc1cc(C(=O)NNC(=O)CN2C(=O)NC3(CCCC3)C2=O)cc(OC)c1OC`, the Potency is reported as “inactive”. For `Cc1cccc(OCCC(=O)OCc2csc(CC(=O)Nc3ccccc3C)n2)c1`, the Potency was “inactive”. For `CS(=O)(=O)Nc1ccccc1C(=O)OCC(=O)NC1CC1`, the Potency was “inactive”. For `COc1ccc(/C=N/Nc2nc3ccccc3c(=O)[nH]2)cc1`, the Potency was 1580 nM (active). In the case of `CCCC(NCC(=O)Nc1ccccc1C(=O)NC1CC1)c1ccccc1` (configuration not stated), the Potency is reported as “inactive”. For `Cn1c(-c2ccc(C(F)(F)F)cc2)cc2onc(-c3ccccc3)c2c1=O`, the Potency was 447 nM (active). In the case of `Cc1ccc(F)c(NC(=O)CCOc2ccccc2C)c1`, the Potency is reported as “inactive”. With `O=C(OCc1ccc(Br)cc1)c1cccc(-c2nnc(-c3ccccc3)o2)c1` the Potency was 3550 nM (active). In the case of `COc1ccc(F)cc1C(=O)COC(=O)c1n[nH]c(=O)c2ccccc12`, the Potency is reported as “inactive”. In the case of `Cc1noc(C)c1/C=N/Nc1ccc2ccccc2n1`, the Potency is reported as 708 nM (active). In the case of `CC(C)n1c(COc2ccccc2)nc2ccccc21`, the Potency is reported as “inactive”. With `Cc1ccc(NC(=O)c2cccc(S(=O)(=O)N3CCCc4ccccc43)c2)nc1` the Potency was “inactive”. For `S=C(NCc1ccc(Cl)cc1)NC1CCCCC1`, the Potency was “inactive”. For `N#Cc1nc(-c2cccc3ccccc23)oc1N`, the Potency was “inactive”. For `Cc1cc(C(=O)OCC(=O)Nc2ccccc2Cl)c(C)o1`, the Potency was “inactive”. In the case of `COc1ccc(CN(Cc2ccco2)S(=O)(=O)c2ccc(S(=O)(=O)N3CCCC3)cc2)cc1`, the Potency is reported as “inactive”. In the case of `CCC(=O)NC(=Nc1nc2ccccc2s1)NC(=O)CC`, the Potency is reported as 3550 nM (active). With `N#Cc1nc(Cc2cccc3ccccc23)oc1NCc1ccc2c(c1)OCO2` the Potency was “inactive”. With `COc1ccc(-c2nnc3n2CCCCC3)cc1` the Potency was “inactive”. For `CCN(CC)CCN1C(=O)C(=O)/C(=C(/O)c2cnn(-c3ccccc3)c2C)C1c1cccs1` (configuration not stated), the Potency was 2510 nM (active). For `O=C(CSc1nnc(-c2ccco2)n1-c1ccccc1)NCCc1ccccc1`, the Potency was “inactive”. With `CC1(C)CC(=O)C=C(c2cccc3c2Oc2ccccc2S3)C1` the Potency was “inactive”. In the case of `CN1CCN(c2ccc(NC(=O)c3ccc4c(c3)OCCO4)cc2Cl)CC1`, the Potency is reported as 2000 nM (active). For `Cc1ccc(NC(=O)CN(C)S(=O)(=O)c2cnc[nH]2)cc1C`, the Potency was “inactive”. For `CCOC(=O)c1cc2c(nc1NC(=S)Nc1ccccc1)CC(C)(CC)OC2` (configuration not stated), the Potency was “inactive”. With `CN(C)C(CNC(=O)c1cccc(C#N)c1)c1ccco1` (configuration not stated) the Potency was “inactive”. In the case of `CN(CC(=O)NCCc1ccc(F)cc1)CC(=O)Nc1ccc(F)c(F)c1F`, the Potency is reported as “inactive”. For `Cc1c(NS(=O)(=O)c2cc(C(=O)NCCc3ccc(F)cc3)cc(Cl)c2Cl)c(=O)n(-c2ccccc2)n1C`, the Potency was “inactive”. For `COc1ccc(C(=O)N/N=c2\oc3ccccc3cc2C(N)=O)cc1`, the Potency was “inactive”. With `O=C(Nc1ccccc1F)c1ccc2c(c1)OCO2` the Potency was 2820 nM (active). With `O=C(COC(=O)c1cc(S(=O)(=O)N2CCOCC2)ccc1Cl)NCCc1ccccc1` the Potency was “inactive”. With `COc1ccccc1-n1nnnc1SCC(=O)NC(=O)Cc1ccccc1` the Potency was “inactive”. For `O=C(Nc1ccc(C(=O)N2CCCCC2)cc1)c1cccc([N+](=O)[O-])c1`, the Potency was “inactive”. With `COc1ccc(CNc2nccs2)cc1` the Potency was “inactive”. In the case of `CCc1nnc(NC(=O)CCCSc2nc3ccccc3[nH]2)s1`, the Potency is reported as “inactive”. With `O=C(COC(=O)C1(c2ccc(F)cc2)CCCC1)N1CCNC1=O` the Potency was “inactive”. With `FC(F)(F)c1ccnc(Oc2ccc(C3=NCCS3)cc2)c1` the Potency was 708 nM (active). In the case of `CSc1ccccc1N1CCN(CCCCCC(=O)NC2CCCc3ccccc32)CC1` (configuration not stated), the Potency is reported as “inactive”. In the case of `COc1ccc(S(=O)(=O)Nc2ccc3cn[nH]c3c2)cc1[N+](=O)[O-]`, the Potency is reported as “inactive”. For `O=C(c1cn(-c2ccccc2)nc1-c1cccnc1)N1CCN(S(=O)(=O)c2ccccc2F)CC1`, the Potency was “inactive”. For `COc1ccc(/C=N/NS(=O)(=O)c2ccc(NC(C)=O)cc2)cc1`, the Potency was “inactive”. For `O=C(Nc1ccc(Cl)cc1)c1ccsn1`, the Potency was 1780 nM (active). For `Cc1cc2c(=O)n(C)c(SCC(=O)c3cc4ccccc4o3)nc2s1`, the Potency was “inactive”. For `CC(NC(=O)CN(C)S(=O)(=O)c1ccc(F)cc1)C1CC2CCC1C2` (configuration not stated), the Potency was “inactive”. With `CC(=O)c1cccc(NC(=O)C2COc3ccccc3O2)c1` (configuration not stated) the Potency was “inactive”. For `Cc1cc(O)ccc1-c1cnc2ccccc2n1`, the Potency was “inactive”. For `Cc1ccc(C(=O)OCc2nc(N)nc(Nc3ccccc3C)n2)cc1`, the Potency was “inactive”. With `COc1cccc(C(O)c2nc3ccccc3n2C)c1` (configuration not stated) the Potency was “inactive”. In the case of `O=C(CNC(=O)c1ccccc1Br)NCCSc1ccc(Br)cc1`, the Potency is reported as “inactive”. With `Cc1ccc(C(=O)CSc2nc3ccccc3c(=O)n2N)o1` the Potency was 3550 nM (active). With `COc1ccc(OCc2ccc(-c3nc4ccccc4c(=O)n3N)o2)cc1` the Potency was 1260 nM (active). In the case of `COc1ccc2[nH]c(C(=O)Nc3ccccc3Cl)cc2c1`, the Potency is reported as “inactive”. With `COc1ccccc1N1CCN(C(=O)Cn2nnc(-c3cccs3)n2)CC1` the Potency was “inactive”. With `O=C(OCc1ccc([N+](=O)[O-])cc1)c1ccccn1` the Potency was “inactive”. For `Cc1cc(NC(=O)c2ccco2)c(=O)n(Cc2c(F)cccc2Cl)c1`, the Potency was “inactive”. With `COc1ccccc1N1CC(C(=O)NCCN2C(=O)S/C(=C\c3cccnc3)C2=O)CC1=O` (configuration not stated) the Potency was “inactive”. For `COc1ccccc1OCCNC(=O)CCNC(=O)c1ccccc1Cl`, the Potency was “inactive”. In the case of `C=C(C)C1CC=C(C)/C(=N\NC(=O)CNc2ccccc2OC)C1` (configuration not stated), the Potency is reported as “inactive”. In the case of `Nc1ccc(-c2nnc(-c3ccccc3)o2)cc1`, the Potency is reported as 3980 nM (active). With `COc1ccc(OC)c(-c2csc(-c3cccs3)n2)c1` the Potency was “inactive”. With `Nc1c(C(=O)NCc2ccccc2)sc2nc3c(cc12)C(=O)CCC3` the Potency was “inactive”. With `Cc1cc(=O)oc2cc(NC(=O)C(C)Oc3ccccc3)ccc12` (configuration not stated) the Potency was “inactive”. For `CCOC(=O)N1CCN(S(=O)(=O)c2ccc3c(c2)C(C)C(=O)N3)CC1` (configuration not stated), the Potency was “inactive”. For `CCOC(=O)c1c(C)[nH]c(C(=O)NCCN2CCOCC2)c1C`, the Potency was “inactive”. In the case of `Cc1ccc(N(CC(=O)NCC2CCCO2)C(=O)CNS(=O)(=O)c2ccc(Cl)cc2)cc1` (configuration not stated), the Potency is reported as “inactive”. For `Cc1ccccc1-c1nc(C#N)c(NCc2ccco2)o1`, the Potency was “inactive”. In the case of `S=C(NCc1cccnc1)Nc1ccc(Cl)cc1Cl`, the Potency is reported as “inactive”. In the case of `CCCNC(=O)c1c(Cl)cnn1-c1ccc(C)cc1`, the Potency is reported as 2510 nM (active). In the case of `Cc1cccn2c(=O)nc(SCC(=O)NCc3ccccc3Cl)nc12`, the Potency is reported as “inactive”. With `COc1ccc(CNC(=O)COC(=O)c2c(C)nn(-c3ccccc3)c2C)cc1OC` the Potency was “inactive”. For `COc1ccc(OC)c(-c2csc(NC(=O)COC(=O)C3CC3)n2)c1`, the Potency was “inactive”. In the case of `O=C(CN1CCN(C2CCS(=O)(=O)C2)CC1)N1N=C(c2ccc(Cl)cc2)CC1c1ccco1` (configuration not stated), the Potency is reported as “inactive”. For `Cc1nn2c(=O)cc(COC(=O)c3ccc(NC(=O)C(C)(C)C)cc3)nc2s1`, the Potency was “inactive”. With `CC(C)N(C(=O)CSc1nnc(NC2CC2)s1)c1ccccc1` the Potency was “inactive”. For `COc1cc(C(C)=O)ccc1OC(C)C(=O)Nc1ccc(S(=O)(=O)N2CCCC2)cc1` (configuration not stated), the Potency was “inactive”. In the case of `Cc1ccc(S(=O)(=O)N(C)C)cc1NC(=O)C(C)OC(=O)c1ccc2ccccc2n1` (configuration not stated), the Potency is reported as “inactive”. In the case of `COc1ccc2cc(C(=O)O)n(CC(=O)c3ccccc3)c2c1`, the Potency is reported as “inactive”. With `CC1CCCN(C(=O)c2cc(-c3ccco3)nc3ccccc23)C1` (configuration not stated) the Potency was “inactive”. With `CC(=O)c1sc(NC(=O)CCN2C(=O)C3CC=CCC3C2=O)nc1-c1ccccc1` (configuration not stated) the Potency was “inactive”. With `COc1ccc(C(=O)OCC(=O)c2cc(C)n(CC3CCCO3)c2C)cc1[N+](=O)[O-]` (configuration not stated) the Potency was “inactive”. For `O=c1cc(Cn2nnc(-c3ccc(Cl)cc3)n2)nc2sccn12`, the Potency was “inactive”. In the case of `CCn1nc(C(=O)OCC(=O)N2c3ccccc3CC2C)c2ccccc2c1=O` (configuration not stated), the Potency is reported as “inactive”. For `O=C(CSc1nnc2ccccn12)c1ccccc1`, the Potency was 2510 nM (active). For `CCOC(=O)N1CCN(C(=O)COC(=O)c2cccc(S(C)(=O)=O)c2)CC1`, the Potency was “inactive”. For `Fc1ccc(COc2ccc(-c3nnco3)cc2)cc1`, the Potency was 3980 nM (active). With `C=CCNc1nc(Nc2ccc(Cl)cc2)nc(OC)n1` the Potency was “inactive”. In the case of `CC(=O)O[C@H]1c2ccccc2-c2ccccc2[C@@H]1OC(C)=O`, the Potency is reported as “inactive”. In the case of `CCc1ccccc1OCC(=O)Nc1ccc(C)c(S(=O)(=O)N2CCCCCC2)c1`, the Potency is reported as “inactive”. For `O=C(CSc1nnc(-c2ccco2)n1CC1CCCO1)c1ccccc1` (configuration not stated), the Potency was “inactive”. For `Oc1ccccc1-c1cc(-c2ccc(Cl)cc2)n[nH]1`, the Potency was 2510 nM (active). With `CCCn1c(N)c(N(CCOC)C(=O)C2CCCC2)c(=O)[nH]c1=O` the Potency was “inactive”.
